{
  "source": "PubChem BioAssay (NCATS)",
  "note": "Inconclusive results are not listed. Calls of active or inactive are those of the source. Calls follow the shape of the dose curve; as a rule, active = well fitted cell-killing curve with a large enough effect; inconclusive = small, poorly fitted or top-dose-only effect; inactive = no such curve, though single readings can be large or run the other way. Potency is read from the fitted curve at half-maximal effect.",
  "data": [
    {"test": "Quantitative High-Throughput drug screen in 47 multiple myeloma cell lines against the NCATS MIPE library collection: NCIH929_DSMZ cell viability assay (AID 1918978); also: nearly all actives have a fitted effect of over 35% in size", "conditions": "NCI-H929 myeloma viability, CellTiter-Glo ATP, 48 h; series mostly up to 45.8 µM", "method_in_brief": "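Inhibition of viability over 48 h was scored by ATP content (CellTiter-Glo) in 500-cell wells. Zero and full viability were defined by media-only and DMSO-only wells.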", "values": [
      {"smiles": "Clc1ccccc1C(c1ccccc1)(c1ccccc1)n1cccn1", "Potency": "inactive"},
      {"smiles": "C[C@@H]1CC[C@H]2[C@@H](C)C(=O)O[C@@H]3O[C@@]4(C)CC[C@H]1[C@]32OO4", "Potency": "13.2 µM (active)"},
      {"smiles": "Cc1[nH]nc2ccc(-c3cncc(OC[C@@H](N)Cc4c[nH]c5ccccc45)c3)cc12", "Potency": "1.05 µM (active)"},
      {"smiles": "C[C@@H]1O[C@@H](O[C@@H]2C=C3CC[C@@H]4[C@@H](CC[C@]5(C)[C@H](c6ccc(=O)oc6)CC[C@@]45O)[C@@]3(C)CC2)[C@H](O)[C@H](O)[C@H]1O", "Potency": "0.0469 µM (active)"},
      {"smiles": "CC[C@@]1(O)C(=O)OCc2c1cc1n(c2=O)Cc2cc3ccccc3nc2-1", "Potency": "0.105 µM (active)"},
      {"smiles": "NC1=NC(=O)N2CC12", "note": "(stereo not given)", "Potency": "9.35 µM (active)"},
      {"smiles": "C[C@]12Cc3cn[nH]c3C[C@@H]1CC[C@@H]1[C@H]2CC[C@@]2(C)[C@H]1CC[C@]2(C)O", "Potency": "inactive"},
      {"smiles": "CC1=C(O)C(=O)C=C2C1=CC=C1[C@@]2(C)CC[C@@]2(C)[C@@H]3C[C@](C)(C(=O)O)CC[C@]3(C)CC[C@]12C", "Potency": "0.372 µM (active)"},
      {"smiles": "CC=C(C)C(=O)O[C@H]1C(C)=C2[C@@H]3OC(=O)[C@@](C)(O)[C@@]3(O)[C@@H](OC(=O)CCC)C[C@](C)(OC(C)=O)[C@@H]2[C@@H]1OC(=O)CCCCCCC", "Potency": "0.332 µM (active)"},
      {"smiles": "COCC1(CO)C(=O)C2CCN1CC2", "note": "(stereo not given)", "Potency": "0.833 µM (active)"},
      {"smiles": "CN1CCN(c2ccc([N+](=O)[O-])c3no[n+]([O-])c23)CC1", "Potency": "11.8 µM (active)"},
      {"smiles": "C[C@]12CCC(=O)C(O)=C1CC[C@@H]1[C@H]3CCC(=O)[C@@]3(C)CC[C@@H]12", "Potency": "inactive"},
      {"smiles": "COc1cc([C@@H]2c3cc4c(cc3[C@@H](O)C3COC(=O)C32)OCO4)cc(OC)c1O", "note": "(stereo not given in full)", "Potency": "0.132 µM (active)"},
      {"smiles": "COc1ccc2c(c1)[C@]13CCCCC1C(C2)N(C)CC3", "note": "(stereo not given in full)", "Potency": "inactive"},
      {"smiles": "CC(N[C@H]1C[C@H]1c1ccccc1)c1ccc2c(c1)OCCO2", "note": "(stereo not given in full)", "Potency": "inactive"},
      {"smiles": "C#CC1(O)CCC2C3CCC4=CC(=O)CCC4(C)C3CCC21C", "note": "(stereo not given)", "Potency": "inactive"},
      {"smiles": "C[C@]12COC(=O)C[C@@H]1CC[C@@H]1[C@H]2CC[C@@]2(C)[C@H]1CC[C@]2(C)O", "Potency": "inactive"},
      {"smiles": "C#C[C@]1(O)C=C[C@@H]2[C@@H]3CCC4=CC(=O)CC[C@@H]4[C@H]3CC[C@@]21CC", "Potency": "inactive"},
      {"smiles": "CCOP(=O)(OCC)C(C)NC(=O)N(CCCl)N=O", "note": "(stereo not given)", "Potency": "inactive"},
      {"smiles": "CSCC[C@@H](NC(=O)[C@@H](Cc1ccccc1)NC(=O)CNC(=O)CNC(=O)[C@@H](N)Cc1ccc(O)cc1)C(=O)O", "Potency": "inactive"},
      {"smiles": "CCc1c(C(=O)C(N)=O)c2c(OCC(=O)O)cccc2n1Cc1ccccc1", "Potency": "inactive"},
      {"smiles": "C=C[C@@H]1CN2CCC1C[C@H]2[C@H](O)c1ccnc2ccccc12", "note": "(stereo not given in full)", "Potency": "14.8 µM (active)"},
      {"smiles": "CCN1CCN(C(=O)Cc2ccc(Nc3ncc(F)c(Nc4ccc(C(=O)Nc5ccccc5Cl)cc4)n3)cc2)CC1", "Potency": "2.64 µM (active)"},
      {"smiles": "O=C(O)CNC(=O)c1c(O)c2ccccc2n(Cc2ccccc2)c1=O", "Potency": "inactive"},
      {"smiles": "COc1ccc2c(c1)CN(C)CC2c1ccc(Cl)c(Cl)c1", "note": "(stereo not given)", "Potency": "16.6 µM (active)"}
    ]}
  ]
}
